The source made the active and inactive calls.
System: XIP peptide (Xip251-270) binding
Assay: XIP fragment 251-270 binding compounds – biochemical, small-molecule microarray, fluorescence 635/667 nm, 0.1 µg/mL protein, primary screen (AID 1182)
Conditions: fluorescent protein binding, 635 nm, higher = more signal, called active from +8 up or from −8 down

Row | Compound | composite z-score
1 | O=C1CCCC=C1C(O)CCCCBr (stereo not given) | 0.26 (inactive)
2 | COC(=O)[C@@H]1CC[C@H](C)[C@@H](c2ccc(C)cc2)N1C(=O)c1ccc(C=NOCC[C@@H]2C=C[C@H](OC(C)=O)[C@@H](COC(C)=O)O2)cc1 | -0.425 (inactive)
3 | CCN1C(=O)[C@@H]2[C@H]3C(=CC[C@@H]2C1=O)C1(OCCCO1)[C@H]1O[C@H]1[C@H]3O | 0.645 (inactive)
4 | COC(=O)CC=C[C@@H](C)[C@@H](C=NOC[C@@H](O)[C@H]1O[C@@H]2OC(C)(C)O[C@@H]2[C@H]1O)NS(=O)(=O)c1ccc(C)cc1 | 0.0133 (inactive)
5 | C[C@@H](c1ccccc1)N1C(=O)[C@H]2[C@H]3[C@H](O)[C@H](O)CC(=NOCc4ccccc4)[C@H]3CC[C@H]2C1=O | -0.0218 (inactive)
6 | O=C1OCCC=C1C(O)CCc1ccccc1 (stereo not given) | 0.321 (inactive)
7 | CCOC(=O)C1=NO[C@]2(C=C(Br)C3(OCCCO3)[C@H]3O[C@H]32)C1 | -0.788 (inactive)
8 | COC(=O)C=CCCc1coc(C=CCNC(=O)OC)n1 | 0.56 (inactive)
9 | CC(C)=CCCC(C)=CCON=C1C[C@@H](O)[C@@H](O)[C@@H]2[C@@H]3C(=O)N(Cc4ccccc4)C(=O)[C@@H]3CC[C@@H]12 | 0.146 (inactive)
10 | CO[C@H](C1CCCCC1)[C@H](C)C=CCC(=O)OCCCc1ccccc1 | -0.74 (inactive)

System: XIP peptide (Xip251-270)
Assay: compounds binding XIP fragment 251-270 – biochemical, small-molecule microarray, fluorescence 635/667 nm, 0.5 µg/mL protein, primary screen (AID 1183)
Conditions: fluorescence 635 nm, higher = more signal

Row | Compound | composite z-score
11 | CCc1cc2c(nc1CC)CCN(CCC(C)=NO[C@H](C)c1cn([C@@H]3COC[C@H]3O)nn1)C2 | -0.0063
12 | CCO[C@H](c1cc(OC)cc([N+](=O)[O-])c1OC)[C@H](C)C=CCC(=O)OC | 0.325
13 | CC(CCN1CCCCc2nc(C)c(C)cc21)=NO[C@H](C)c1cn([C@H](CO)Cc2ccccc2)nn1 | 0.542
14 | CC(C)CCN1CCc2nc(COc3ccccc3)c3c(c2C1)CO[C@@H](C)C3 | 0.143
15 | CCOC(=O)NN=C1C[C@@H](O)[C@@H](O)[C@@H]2[C@@H]3C(=O)N([C@@H](C)c4ccccc4)C(=O)[C@@H]3CC[C@@H]12 | 0.519
16 | CC(=O)OC[C@H]1OC(ON=CC[C@@H]2C=C[C@H](OC(C)=O)[C@@H](COC(C)=O)O2)[C@H](OC(C)=O)[C@@H](OC(C)=O)[C@@H]1OC(C)=O (stereo not given in full) | 0.0849
17 | Cc1ccc(S(=O)(=O)N[C@@H]2COC(=O)[C@@H](C)COC(=O)CC=C[C@H]2C)cc1 | 0.038
18 | COc1cccc([C@H]2Oc3ccc(OC)cc3C(=NOC[C@@H](O)[C@H]3O[C@@H]4OC(C)(C)O[C@@H]4[C@H]3O)[C@@H]2O)c1 | 0.697
19 | CC(C)(C)N1C(=O)[C@H]2[C@H]3[C@H](O)[C@H](O)CC(=O)[C@H]3CC[C@H]2C1=O | 0.556
20 | C[C@@H]1CC[C@H]2C(=O)O[C@@H](Cc3ccccc3)CN2[C@H]1c1ccc(Br)cc1 | 0.174
21 | COC(=O)[C@H](C)NC(=O)CCC1CC(OC(=O)NCc2cccc3ccccc23)CC2(CCCC(COC(=O)NCC(c3ccccc3)c3ccccc3)O2)O1 (stereo not given in full) | 0.583
22 | CCC1=NOC(CCC2CC(OC(=O)NCc3cccc4c3OCO4)CC3(CCCC(COC(=O)NCCc4ccccc4OC)O3)O2)C1 (stereo not given) | 0.357
23 | CC(C)=CCCC(C)=CCON=C1C[C@@H](O)[C@@H](O)[C@@H]2[C@@H]3C(=O)N(C[C@@H]4CCCO4)C(=O)[C@@H]3CC[C@H]12 | 0.378
24 | CC(CCN1CCc2nc(-c3ccccc3)c(-c3ccccc3)cc2C1)=NOC[C@@H](O)COCc1ccco1 | 0.54
25 | COC(=O)[C@@H]1CC[C@H](C)[C@@H](c2ccc(C)cc2)N1C(=O)c1ccc(C=NOC[C@@H](C)[C@H](OCc2ccccc2)C(C)C)cc1 | 0.489
26 | COc1ccc(O[C@H]2C=C[C@@H](c3ccccc3)O[C@@H]2COC(=O)CCC(C)=NOC[C@@H](O)[C@H]2O[C@@H]3OC(C)(C)O[C@@H]3[C@H]2O)cc1 | -0.0871
27 | COc1ccc(COC(=O)NN=C2C[C@@H](O)[C@@H](O)[C@@H]3[C@@H]4C(=O)N(c5cccc(Oc6ccccc6)c5)C(=O)[C@@H]4CC[C@@H]23)cc1 | -0.206
28 | C#CCCCON=C1C[C@@H](O)[C@@H](O)[C@@H]2[C@@H]3C(=O)N(C(C)(C)C)C(=O)[C@@H]3CC[C@@H]12 | 0.109
29 | C#CCCCON=C1[C@H]2CCn3c(=O)n(-c4ccccc4)c(=O)n3[C@H]2[C@H](O)[C@@H]2O[C@H]12 | 0.193
30 | CCOC(=O)C1=NO[C@@]2(C=C(Br)C3(OCCCO3)[C@H]3O[C@H]32)C1 | 0.512

— PubChem BioAssay
